# In PubChem BioAssay (EPA / NIEHS):
# Where “and” joins values, the source holds several entries; their conditions need not be identical. Identical values can stand only once. Inconclusive results are not listed. Calls of active or inactive are those of the source. Rule for the calls, unless noted: active = hit-call score of the fitted dose curve at least 0.9, where 1 is the maximum; inconclusive = response in the unintended direction; inactive = score below 0.9.
# What was measured:
# [1] = molecular target: zebrafish Thyroid Hormone Receptor beta (TRb), thrb (gene 30607) (UniProt Q9PVE4); assay: ATG_zfTRb_XSP2: Attagene TRANS-FACTORIAL Multi-Species (XSP1) HepG2 Assay for zebrafish Thyroid Hormone Receptor beta (TRb) (AID 2283836);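 for AC50: potency for induction of reporter signal above DMSO so agonist direction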
# Method in brief: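 HepG2 cells transiently transfected with chimeric zebrafish TRb-GAL4 reporter units, dosed 24 h with 3 nM 6-alpha-fluorotestosterone and 1.5 nM norgestrel present. Reporter mRNA quantified by RT-PCR and capillary electrophoresis; gain fitted against DMSO.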
# [2] = molecular target: human Thyroid hormone Receptor beta (TRb), THRB (gene 7068) (UniProt P10828); assay: ATG_hTRb_XSP2: Attagene TRANS-FACTORIAL Multi-Species (XSP2) HepG2 Assay for human Thyroid hormone Receptor beta (TRb) (AID 2283840);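 note: actives raise reporter mRNA so potency reflects agonist-like gain of signal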
# Method in brief: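 Read-out: reporter mRNA induction (RT-PCR, 6-FAM labeling, capillary electrophoresis), gain-of-signal relative to DMSO baseline. Transiently transfected HepG2 TRANS multiplex (NR-Gal4 chimeras, GAL4-UAS reporters), 24 h chemical exposure; medium contained 3 nM 6-alpha-fluorotestosterone plus 1.5 nM norgestrel.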
# [3] = system: turtle Thyroid Hormone Receptor, alpha (TRa), gene 101949057; assay: ATG_trTRa_XSP2: Attagene TRANS-FACTORIAL Multi-Species (XSP1) HepG2 Assay for turtle Thyroid Hormone Receptor, alpha (TRa) (AID 2283834);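 note: hits raise reporter mRNA over the DMSO baseline so AC50 marks activators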
# Method in brief: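 Readout: reporter mRNA induction, fluorescence after RT-PCR, HpaI digestion and capillary electrophoresis. Transiently transfected HepG2, exogenous NR-Gal4 chimera driving GAL4-UAS reporter, 24 h compound exposure. Activity fitted upward relative to DMSO baseline.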
# [4] = ATG_M_61_XSP2: Attagene TRANS-FACTORIAL Multi-Species (XSP2) HepG2 Assay for M61 Transcription Factor (Internal Marker) (AID 2283835; active = hit-call score of the fitted dose curve at least 0.9, where 1 is the maximum; inactive = score below 0.9;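 note: reporter mRNA of an internal background marker read by RT-PCR and capillary electrophoresis; active means a rise in signal above the DMSO baseline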)
# Method in brief: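 First, HepG2 cells are transfected with reporter units under GAL4-UAS control. Next, chemicals are applied for 24 h. Then total RNA is reverse-transcribed, amplified, fluorescently labelled and sized by capillary electrophoresis, with gain of signal scored against DMSO.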
# [5] = ATG_XTT_Cytotoxicity_XSP2: Cytotoxicity Assessment in the Attagene TRANS-FACTORIAL Multi-Species (XSP2) HepG2 Assay (AID 2283837)
# Method in brief: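 HepG2 cells, transiently transfected with multiple reporter constructs, exposed to chemical for 24 h. Cell number assessed with XTT fluorescence read-out; loss of signal fitted relative to DMSO.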
# [6] = molecular target: human Thyroid hormone Receptor alpha (TRa), THRA (gene 7067) (UniProt P10827); assay: ATG_hTRa_XSP2: Attagene TRANS-FACTORIAL Multi-Species (XSP2) HepG2 Assay for human Thyroid hormone Receptor alpha (TRa) (AID 2283838)
# Method in brief: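 HepG2 cells were transiently transfected with GAL4-UAS reporter units for chimeric human TRa-Gal4 and dosed for 24 hours, with 3 nM 6-alpha-fluorotestosterone and 1.5 nM norgestrel present. Reporter mRNA was quantified by RT-PCR, FAM labelling and capillary electrophoresis, with gain of signal fitted versus DMSO.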
# [7] = molecular target: frog Thyroid hormone Receptor alpha (TRa), thra-a (gene 397942) (UniProt P15204); assay: ATG_frTRa_XSP2: Attagene TRANS-FACTORIAL Multi-Species (XSP2) HepG2 Assay for frog Thyroid hormone Receptor alpha (TRa) (AID 2283839);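 for AC50: AC50 reflects induction of frog TRa-driven reporter mRNA above DMSO baseline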
# Method in brief: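 Read-out: fluorescent reporter-transcript fragments resolved by capillary electrophoresis after RT-PCR and HpaI cut. Human HepG2 liver cells carry a transfected frog TRα-Gal4 chimera driving a UAS reporter; 24 h exposure, DMSO baseline, positive-direction fit.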
# [8] = system: Sodium/Iodide Symporter (NIS), SLC5A5 (gene 6528); assay: CPHEA_Stoker_NIS_Inhibition_RAIU: CPHEA's Radioactive Iodide Uptake (RAIU) Assay for Sodium/Iodide Symporter (NIS) Inhibition, Stoker and Laws Labs (AID 2283841)
# Method in brief: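 Iodide uptake through human NIS is measured in an engineered HEK293T line. Cells take up 125I (329pM final) for 2 hours at room temperature alongside chemicals at 0.001–100uM. Retained radioactivity is counted, and the signal is expressed against DMSO controls.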
# [9] = CPHEA_Stoker_NIS_Cytotoxicity: Cytotoxicity Assessment for CPHEA's Radioactive Iodide Uptake (RAIU) Assay for Sodium/Iodide Symporter (NIS) Inhibition, Stoker and Laws Labs (AID 2283897);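 for AC50: active means loss of ATP signal versus DMSO meaning cytotoxicity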
# Method in brief: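 ATP luminescence (Cell Titer Glo) measured viability, with loss of signal normalized to DMSO controls. Cells: hNIS-HEK293T-EPA, seeded 40 hours prior. Dosing: 0.001–100uM, 2 hours, room temperature, uptake buffer pH 7.4.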
# [10] = CEETOX_H295R_11DCORT_noMTC: CeeTox H295R High-throughput Steroidogenesis Assay for 11-Deoxycortisol (11DCORT), maximum tolerated concentration (MTC) filtered results only (AID 2283911; active = hit-call score of the fitted dose curve at least 0.9, where 1 is the maximum; inactive = score below 0.9); details: actives raise or lower the signal
# Method in brief: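 H295R, OECD 456-based; 10 uM forskolin 48 h → compound (0.1% DMSO) 48 h → medium extracted, 11DCORT by LC-MS/MS. Gain/loss vs DMSO control, all concentrations kept regardless of MTT viability.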
# [11] = CEETOX_H295R_OHPREG_noMTC: CeeTox H295R High-throughput Steroidogenesis Assay for OH-Pregnenolone (OHPREG), maximum tolerated concentration (MTC) filtered results only (AID 2283912; active = hit-call score of the fitted dose curve at least 0.9, where 1 is the maximum; inactive = score below 0.9); details: actives raise or lower the signal
# Method in brief: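 Steroidogenesis in H295R cells (OECD 456, modified): after 48 h forskolin priming and 48 h chemical treatment, secreted 17alpha-hydroxypregnenolone is measured by HPLC-MS/MS. Activity is fitted in both directions against DMSO; concentrations are not filtered by MTT-based MTC.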
# [12] = CEETOX_H295R_OHPROG_noMTC: CeeTox H295R High-throughput Steroidogenesis Assay for OH-Progesterone (OHPROG), maximum tolerated concentration (MTC) filtered results only (AID 2283914; active = hit-call score of the fitted dose curve at least 0.9, where 1 is the maximum; inactive = score below 0.9); details: actives raise or lower the signal
# Method in brief: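 Forskolin 10 uM, 48 h prestim → test cmpd in DMSO (0.1% final), 48 h → medium MTBE extraction → LC-MS/MS quant of 17alpha-OH-progesterone. Bidirectional fit vs DMSO; no MTT-based MTC filtering.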
# [13] = CEETOX_H295R_CORTISOL_noMTC: CeeTox H295R High-throughput Steroidogenesis Assay for Cortisol, maximum tolerated concentration (MTC) filtered results only (AID 2283916; active = hit-call score of the fitted dose curve at least 0.9, where 1 is the maximum; inactive = score below 0.9); details: actives raise or lower the signal
# Method in brief: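 Cortisol secretion measured by LC-MS/MS after 48 h chemical treatment (final 0.1% DMSO) of forskolin-primed (10 uM, 48 h) H295R cells; gain or loss fitted relative to DMSO, without maximum-tolerated-concentration filtering.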
# [14] = CEETOX_H295R_CORTIC_noMTC: CeeTox H295R High-throughput Steroidogenesis Assay for Corticosterone (CORTIC), maximum tolerated concentration (MTC) filtered results only (AID 2283917; active = hit-call score of the fitted dose curve at least 0.9, where 1 is the maximum; inactive = score below 0.9); details: actives raise or lower the signal
# Method in brief: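 Following OECD 456 with minor changes, H295R cultures received 10 uM forskolin for 48 h, then test chemical at 0.1% DMSO for 48 h. Media steroids were extracted and measured by LC-MS/MS.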
# [15] = CEETOX_H295R_DOC_noMTC: CeeTox H295R High-throughput Steroidogenesis Assay for DOC, maximum tolerated concentration (MTC) filtered results only (AID 2283918; active = hit-call score of the fitted dose curve at least 0.9, where 1 is the maximum; inactive = score below 0.9); details: actives raise or lower the signal
# Method in brief: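 11-Deoxycorticosterone secreted by human adrenal H295R cells quantified by HPLC-MS/MS after 48 h chemical exposure (0.1% DMSO), following 48 h 10 uM forskolin prestimulation. Concentrations not filtered by MTT-derived MTC; bidirectional fitting.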
# [16] = CEETOX_H295R_ESTRADIOL_noMTC: CeeTox H295R High-throughput Steroidogenesis Assay for Estradiol, maximum tolerated concentration (MTC) filtered results only (AID 2283919; active = hit-call score of the fitted dose curve at least 0.9, where 1 is the maximum; inactive = score below 0.9); details: actives raise or lower the signal
# Method in brief: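 H295R human adrenal cells pre-stimulated 48 h with 10 uM forskolin, then exposed 48 h to chemical (0.1% DMSO final). Estradiol in medium measured by HPLC-MS/MS after MTBE extraction and dansyl derivatization; bidirectional fit versus DMSO, concentrations not MTT-filtered.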
# [17] = CEETOX_H295R_PROG_noMTC: CeeTox H295R High-throughput Steroidogenesis Assay for Progesterone (PROG), maximum tolerated concentration (MTC) filtered results only (AID 2283920; active = hit-call score of the fitted dose curve at least 0.9, where 1 is the maximum; inactive = score below 0.9); details: actives raise or lower the signal
# Method in brief: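 H295R cells; forskolin 10 uM x 48 h prestim; test cpd 48 h, 0.1% DMSO final; media progesterone via LC-MS/MS; bidirectional fit vs DMSO; no MTT-based MTC filter applied.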
# [18] = CEETOX_H295R_ESTRONE_noMTC: CeeTox H295R High-throughput Steroidogenesis Assay for Estrone, maximum tolerated concentration (MTC) filtered results only (AID 2283921; active = hit-call score of the fitted dose curve at least 0.9, where 1 is the maximum; inactive = score below 0.9); details: actives raise or lower the signal
# Method in brief: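 H295R cells prestimulated 48 h with 10 uM forskolin, then exposed 48 h to chemical in 0.1% DMSO; medium estrone measured by HPLC-MS/MS after MTBE extraction and dansyl derivatization, fitted bidirectionally versus DMSO without MTT-based MTC filtering.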
# PGR (gene 5241) = PGR (gene 5241) (UniProt P06401); assay: TOX21_PR_BLA_Followup_Antagonist_ratio: Tox21 HEK293 Progesterone Receptor (PR) Antagonism Beta-lactamase Follow-Up Assay, Ratio (AID 2283934)
# Method in brief: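 PR-UAS-bla HEK293T cells, 3,000/well in 2% charcoal-stripped FBS, given compound plus 1nM R5020 agonist for 16 hr at 37C. Beta-lactamase FRET substrate 2 hours, ratio cleaved/uncleaved fluorescence; viability by CellTiter-Glo in same wells.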
# [19] = TOX21_PR_BLA_Followup_Agonist_viability: Viability Assessment in the Tox21 HEK293 Progesterone Receptor (PR) Agonism Beta-lactamase Follow-Up Assay (AID 2283935);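 note: signal loss means lower viability so actives are cytotoxic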
# Method in brief: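 PR-UAS-bla HEK293T cells in 2% charcoal-stripped FBS medium, plated 6 hr before compound addition, exposed 16 hr at 37C. Viability read by CellTiter-Glo ATP luminescence after 30 min at room temperature, in the same wells as the beta-lactamase readout.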
# Sequence of frog Thyroid hormone Receptor alpha (TRa), thra-a (gene 397942) (P15204 whole entry, looked up, the tested form may be a part): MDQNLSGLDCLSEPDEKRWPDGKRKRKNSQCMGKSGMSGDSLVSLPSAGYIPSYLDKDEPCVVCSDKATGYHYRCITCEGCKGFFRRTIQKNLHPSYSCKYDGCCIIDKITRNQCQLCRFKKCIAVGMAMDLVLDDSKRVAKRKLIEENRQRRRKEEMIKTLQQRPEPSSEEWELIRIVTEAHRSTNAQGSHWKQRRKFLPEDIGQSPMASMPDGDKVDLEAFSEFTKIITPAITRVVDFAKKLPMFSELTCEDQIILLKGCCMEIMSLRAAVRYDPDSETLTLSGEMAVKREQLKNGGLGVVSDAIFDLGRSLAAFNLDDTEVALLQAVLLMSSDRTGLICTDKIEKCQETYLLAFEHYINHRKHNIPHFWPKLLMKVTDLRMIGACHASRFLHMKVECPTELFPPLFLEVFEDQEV
# Sequence of zebrafish Thyroid Hormone Receptor beta (TRb), thrb (gene 30607) (Q9PVE4 whole entry, looked up, the tested form may be a part): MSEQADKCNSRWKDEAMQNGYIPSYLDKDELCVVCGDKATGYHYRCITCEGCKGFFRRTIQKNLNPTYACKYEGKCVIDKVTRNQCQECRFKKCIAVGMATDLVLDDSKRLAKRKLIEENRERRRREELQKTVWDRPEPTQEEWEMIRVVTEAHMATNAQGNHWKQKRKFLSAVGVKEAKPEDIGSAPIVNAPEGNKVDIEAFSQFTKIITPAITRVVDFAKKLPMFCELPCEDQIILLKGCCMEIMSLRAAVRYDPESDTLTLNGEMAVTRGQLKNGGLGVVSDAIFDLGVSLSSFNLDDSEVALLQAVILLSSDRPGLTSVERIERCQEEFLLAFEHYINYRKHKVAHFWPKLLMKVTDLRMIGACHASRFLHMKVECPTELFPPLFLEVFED
# Sequence of human Thyroid hormone Receptor beta (TRb), THRB (gene 7068) (P10828 whole entry, looked up, the tested form may be a part): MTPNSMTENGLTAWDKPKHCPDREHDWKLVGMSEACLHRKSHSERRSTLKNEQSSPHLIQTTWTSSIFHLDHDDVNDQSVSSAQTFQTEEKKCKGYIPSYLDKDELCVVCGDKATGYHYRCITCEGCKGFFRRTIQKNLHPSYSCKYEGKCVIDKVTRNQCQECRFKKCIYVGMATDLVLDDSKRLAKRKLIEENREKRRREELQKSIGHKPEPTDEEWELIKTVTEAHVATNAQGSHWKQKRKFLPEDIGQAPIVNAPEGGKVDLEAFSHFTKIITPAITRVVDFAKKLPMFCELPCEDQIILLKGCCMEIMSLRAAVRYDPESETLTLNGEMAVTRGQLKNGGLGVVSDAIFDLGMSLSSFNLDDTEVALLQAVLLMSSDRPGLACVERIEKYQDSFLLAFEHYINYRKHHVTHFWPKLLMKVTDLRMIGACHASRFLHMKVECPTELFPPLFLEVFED
# Sequence of human Thyroid hormone Receptor alpha (TRa), THRA (gene 7067) (P10827 whole entry, looked up, the tested form may be a part): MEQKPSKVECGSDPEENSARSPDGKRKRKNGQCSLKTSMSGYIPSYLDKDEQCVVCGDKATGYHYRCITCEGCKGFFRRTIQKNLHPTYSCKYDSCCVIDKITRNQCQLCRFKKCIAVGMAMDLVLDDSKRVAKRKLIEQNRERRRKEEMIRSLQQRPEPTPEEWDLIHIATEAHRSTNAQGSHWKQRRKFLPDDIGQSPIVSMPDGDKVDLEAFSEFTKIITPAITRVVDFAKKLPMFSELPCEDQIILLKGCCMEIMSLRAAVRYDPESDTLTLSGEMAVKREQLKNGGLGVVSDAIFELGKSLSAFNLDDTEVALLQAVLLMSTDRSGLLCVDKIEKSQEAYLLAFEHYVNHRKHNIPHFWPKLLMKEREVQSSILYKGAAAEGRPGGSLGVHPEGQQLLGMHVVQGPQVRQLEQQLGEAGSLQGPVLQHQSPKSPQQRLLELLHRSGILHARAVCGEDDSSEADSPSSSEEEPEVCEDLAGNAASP
# Sequence of PGR (gene 5241) (P06401 whole entry, looked up): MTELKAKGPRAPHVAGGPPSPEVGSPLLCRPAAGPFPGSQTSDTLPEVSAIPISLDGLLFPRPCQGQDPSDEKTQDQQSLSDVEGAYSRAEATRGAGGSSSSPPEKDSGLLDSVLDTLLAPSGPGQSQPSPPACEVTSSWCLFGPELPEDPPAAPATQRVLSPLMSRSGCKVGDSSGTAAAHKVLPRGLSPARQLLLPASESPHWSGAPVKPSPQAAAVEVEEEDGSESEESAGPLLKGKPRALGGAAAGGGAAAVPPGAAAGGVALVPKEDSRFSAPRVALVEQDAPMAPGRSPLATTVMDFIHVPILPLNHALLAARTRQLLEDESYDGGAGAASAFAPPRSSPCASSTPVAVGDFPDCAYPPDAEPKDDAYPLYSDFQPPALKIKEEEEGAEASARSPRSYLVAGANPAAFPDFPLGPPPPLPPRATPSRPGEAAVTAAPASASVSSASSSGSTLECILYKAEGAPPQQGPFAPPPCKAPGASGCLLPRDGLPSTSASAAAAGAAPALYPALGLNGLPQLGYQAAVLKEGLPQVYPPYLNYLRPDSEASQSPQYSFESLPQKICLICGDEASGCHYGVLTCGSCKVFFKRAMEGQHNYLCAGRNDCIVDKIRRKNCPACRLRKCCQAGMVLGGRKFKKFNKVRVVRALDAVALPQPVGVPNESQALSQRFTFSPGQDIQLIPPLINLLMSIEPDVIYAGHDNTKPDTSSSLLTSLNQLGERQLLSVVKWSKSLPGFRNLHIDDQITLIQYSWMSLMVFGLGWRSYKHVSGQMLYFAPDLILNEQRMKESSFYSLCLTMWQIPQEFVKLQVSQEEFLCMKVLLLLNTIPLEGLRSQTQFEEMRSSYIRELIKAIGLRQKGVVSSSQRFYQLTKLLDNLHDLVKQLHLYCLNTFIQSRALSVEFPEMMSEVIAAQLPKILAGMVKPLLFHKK
smiles,measurement,setting,value
CCOCN(C(=O)CCl)c1c(C)cccc1CC,outcome,[1],inactive
same,outcome,[2],inactive
CC(C)(C)C(O)/C(=C\c1ccc(Cl)cc1Cl)n1cncn1 (stereo not given),outcome,[3],inactive
same,outcome,[4],inactive
same,outcome,[1],inactive
same,AC50,[5],100 µM (active)
same,outcome,[6],inactive
same,outcome,[7],inactive
same,outcome,[2],inactive
same,AC50,[8],35.9 µM (active)
same,AC50,[9],50 µM (active)
O=C1c2ccccc2C(=O)N1SC(Cl)(Cl)Cl,AC50,[8],11.6 µM (active)
same,outcome,[9],inactive
O=C(Nc1ccccc1)Nc1cnns1,outcome,[8],inactive
same,AC50,[10],35.2 µM (active)
same,AC50,[11],14.3 µM (active)
same,AC50,[12],37.8 µM (active)
same,AC50,[13],41.7 µM (active)
same,AC50,[14],31.8 µM (active)
same,AC50,[15],25.4 µM (active)
same,outcome,[16],inactive
same,AC50,[17],34.7 µM (active)
same,outcome,[18],inactive
CCCN(CCC)c1c([N+](=O)[O-])cc(C(F)(F)F)cc1[N+](=O)[O-],outcome,[4],inactive
same,outcome,[1],inactive
same,outcome,[7],inactive
same,outcome,[8],inactive
same,outcome,[9],inactive
CCC(C)Nc1c([N+](=O)[O-])cc(C(C)(C)C)cc1[N+](=O)[O-] (stereo not given),outcome,[8],inactive
same,outcome,[9],inactive
ClC1C(Cl)C(Cl)C(Cl)C(Cl)C1Cl (stereo not given),outcome,[8],inactive
same,outcome,[9],inactive
same,outcome,PGR (gene 5241),inactive
same,outcome,[19],inactive
COP(=S)(OC)Oc1ccc([N+](=O)[O-])cc1,outcome,[3],inactive
same,outcome,[1],inactive
same,outcome,[5],inactive
same,outcome,[6],inactive
same,outcome,[7],inactive
same,outcome,[2],inactive
same,AC50,PGR (gene 5241),38.4 µM (active)
same,outcome,[19],inactive
CC(C)OC(=O)Nc1cccc(Cl)c1,outcome,[8],inactive
same,outcome,[9],inactive
CCOC1Oc2ccc(OS(C)(=O)=O)cc2C1(C)C (stereo not given),outcome,[8],inactive
same,outcome,[9],inactive
C#CCN1C(=O)COc2cc(F)c(N3C(=O)C4=C(CCCC4)C3=O)cc21,AC50,[8],50 µM (active)
same,AC50,[9],50 µM (active)
CC[C@H](C)[C@H]1O[C@]2(C=C[C@@H]1C)C[C@@H]1C[C@@H](C/C=C(\C)[C@@H](O[C@H]3C[C@H](OC)[C@@H](O[C@H]4C[C@H](OC)[C@@H](O)[C@H](C)O4)[C@H](C)O3)[C@@H](C)/C=C/C=C3\CO[C@@H]4[C@H](O)C(C)=C[C@@H](C(=O)O1)[C@]34O)O2 (tested in a mixture with another compound),outcome,[8],inactive
same,outcome,[9],inactive
Oc1ccc(Cl)cc1Cc1ccccc1,outcome,[3],inactive
same,outcome,[4],inactive
same,AC50,[1],10 µM (active)
same,outcome,[6],inactive
same,AC50,[7],10 µM (active)
same,outcome,[2],inactive
same,AC50,[8],50 µM (active) and 11.2 µM (active) and 21.7 µM (active)
same,AC50,[9],24.9 µM (active) and 50 µM (active)
CCN(CC)C(=O)SCc1ccc(Cl)cc1,AC50,[8],50 µM (active)
same,outcome,[9],inactive
